High-throughput results (PubChem BioAssay)
Rows were chosen to be rich in hits. Some 1.2% of all compounds tested hit in one or more screens of this group.
Anesthetic bind: candidate novel general anesthetic via apoferritin binding; apoferritin/1-aminoanthracene competitive binding, fluorescence; P02791; 350,000 compounds, 0.074% hits; Potency, µM (series often up to 77.5 µM), most hits filed as inhibitors; note: nearly all actives have a fitted effect of over 20% in size
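Concentration-response curves derived by four-parameter Hill fitting of normalized fluorescence, where compounds displaced 1-AMA from 10 uM horse apoferritin following a brief 10 min room-temperature incubation; propofol titration acted as positive control.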
ERG-DNA inh: inhibitors of human ERG Ets domain-DNA interaction; Potency, µM (highest dose often 76.9 µM), hits mostly inhibitors; 370,000 compounds, 0.028% hits; fluorescence polarization, His-ERG Ets domain / labelled DNA; AID 624246; active = well fitted inhibition curve with a large enough effect in the polarisation, with a control signal flat; inconclusive = small, poorly fitted or top-dose-only effect, or effect the other way, or a change in a side signal; inactive = no such curve, though single readings can be large or run the other way; the % refers to the polarisation;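 note: polarization taken with two DNA probes labelled with fluorescein and Texas red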
Target sequence (P11308 whole entry, looked up, the tested form may be a part): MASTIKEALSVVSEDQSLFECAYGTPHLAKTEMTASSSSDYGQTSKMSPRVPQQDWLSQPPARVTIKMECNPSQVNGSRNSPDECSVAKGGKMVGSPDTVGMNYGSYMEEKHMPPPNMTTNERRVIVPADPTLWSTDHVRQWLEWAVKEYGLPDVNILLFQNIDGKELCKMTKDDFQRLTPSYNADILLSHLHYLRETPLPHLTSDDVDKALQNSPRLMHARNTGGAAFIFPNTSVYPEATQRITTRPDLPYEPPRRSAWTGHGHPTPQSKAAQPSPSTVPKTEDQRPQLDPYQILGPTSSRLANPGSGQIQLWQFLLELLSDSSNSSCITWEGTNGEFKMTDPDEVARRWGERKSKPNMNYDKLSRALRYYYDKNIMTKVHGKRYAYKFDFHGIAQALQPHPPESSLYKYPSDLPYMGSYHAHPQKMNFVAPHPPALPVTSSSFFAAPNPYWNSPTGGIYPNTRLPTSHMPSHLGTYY
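His-tagged ERG Ets domain (1 uM in the protein solution; 300mM KCl, 50mM Tris-HCl, 1mM EDTA, 1mM DTT, pH 7.5) received compound, then a probe mix of 5 nM fluorescein-DNA and 100nM Texas-615-DNA. Fluorescence polarization was read for both dyes.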
GoLoco inh red: blocks human Gai1 binding to RGS12 GoLoco peptide, red readout; P63096; Gai1:RGS12 GoLoco peptide FP, rhodamine, 10 min; Potency, µM (doses to about 61.6 µM), most hits filed as inhibitors; 230,000 compounds, 0.44% hits; active = well fitted inhibition curve with a large enough effect, not every such curve was filed as active; inactive = no such curve, though single readings can be large or run the other way; note: nearly all actives have a fitted effect of over 30% in size
BRCA1 expr up: BRCA1 expression activation | Potency, µM (titrated, usually from 46.1 µM), actives largely listed as activators | MCF7-BRCA1-FFLuc reporter, luminescence, 48 h; response scale: scaled: vehicle 0%, 10 µM genistein 100% | 380,000 compounds, 1.1% hits; note: nearly all actives have a fitted effect of over 80% in size
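Activators of BRCA1 expression were detected as increased firefly luciferase luminescence in engineered MCF7 cells after 48 h compound incubation. Signals were scaled to genistein 10 microM as full activation.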
Large screens that a line does not name were inactive; ! = repeats disagree. Unless noted, calls come from the whole dose curve; as a rule, active = well fitted curve in the direction sought with a large enough effect; inconclusive = small, poorly fitted or top-dose-only effect, or another doubt; inactive = no such curve, though single readings can be large; an effect the other way counts as inactive or inconclusive.

Cc1ccc(NC(=O)C2CCN(C(=O)NC3CCCCC3)CC2)cc1Cl	none
Cc1nn2c3c(cnc2c1-c1ccccc1)C(=O)CCC3	BRCA1 expr up 13µM
O=C(O)CCC(=O)Nc1ccccc1C(=O)Nc1ccccc1	none
O=C(CSc1ccc(-c2cccs2)nn1)N1CCCCCC1	BRCA1 expr up 13µM (no result: ERG-DNA inh)
O=C(NC(=O)c1ccc(F)cc1F)Nc1ccc(Cl)cc1	BRCA1 expr up 2.82µM
O=C(NCc1ccc2c(c1)OCO2)Nc1ccc(F)cc1	BRCA1 expr up 10µM (no result: GoLoco inh red)
Cc1ccsc1C(=O)OCc1cc(=O)n2ccsc2n1	BRCA1 expr up inconclusive (no result: Anesthetic bind, GoLoco inh red)
O=C(c1cc(COc2ccc(F)cc2F)on1)N1CCSCC1	BRCA1 expr up 7.9µM
Cn1c(=O)c(NC2CCCCC2)c2c3c(cccc31)C(=O)c1ccccc1-2	GoLoco inh red 0.79µM
Cc1ccc(NC(=O)CCC(=O)c2ccc(F)cc2)cc1Cl	none
Cn1nc(-c2cccnc2)nc2c(=O)n(C)c(=O)nc1-2	none (no result: Anesthetic bind, ERG-DNA inh, GoLoco inh red)
Nc1ccc(C(=O)OCc2nc3cc4ccccc4cc3[nH]2)cc1	none
CC1CCc2c(sc(NC(=O)C3CCCO3)c2C#N)C1 (stereo not given)	BRCA1 expr up 10µM
COc1ccc(N/C=C\C(=O)c2ccc3c(c2)OCO3)cc1	none
CC12CCC(=O)N1C(C(=O)Nc1nnc(SCc3ccc(F)cc3)s1)CS2 (stereo not given)	Anesthetic bind 22µM (no result: GoLoco inh red)
CCOC(=O)C1=C(COC(=O)c2cccc(N(C)C)c2)NC(=O)NC1C (stereo not given)	BRCA1 expr up 4.5µM (no result: Anesthetic bind, GoLoco inh red)
O=C(/C=C/c1ccc(O)c(O)c1)c1ccc(O[C@@H]2O[C@H](CO)[C@@H](O)[C@H](O)[C@H]2O)c(O)c1O	none (no result: ERG-DNA inh, GoLoco inh red, BRCA1 expr up)
Cc1ccc2cc(NC(=O)c3ccccc3C)ccc2n1	BRCA1 expr up 7.1µM (no result: GoLoco inh red)
CCN(CCN(C)Cl)/[N+]([O-])=N/Oc1ccc([N+](=O)[O-])cc1[N+](=O)[O-]	none (no result: Anesthetic bind, ERG-DNA inh, GoLoco inh red)
CCOc1ccc(C(=O)Nc2ccc(C(=O)OCc3cc(=O)n4nc(CC)sc4n3)cc2)cc1	none (no result: GoLoco inh red, BRCA1 expr up)
c1ccn2cc(CSc3nnc4ccccn34)nc2c1	BRCA1 expr up inconclusive (no result: ERG-DNA inh)
NNC(=O)CNC(=O)C12CC3CC(CC(C3)C1)C2	Anesthetic bind 7.9µM
NCC(=O)c1c[nH]c2ccccc12	none (no result: Anesthetic bind, ERG-DNA inh, GoLoco inh red)
CCCc1nnc(NC(=O)c2cc3ccccc3o2)s1	BRCA1 expr up 5µM (no result: GoLoco inh red)
COC(=O)c1ccc(/C=N/OCC(=O)NC2CCCCCCC2)cc1	Anesthetic bind 7.9µM
C=C[C@@H]1CN2CC[C@@H]1C[C@@H]2[C@@H](O)c1ccnc2ccc(OC)cc12	none (no result: Anesthetic bind, ERG-DNA inh, BRCA1 expr up)
CCOC(=O)c1c(C)c(-c2ccccc2)n(CC(=O)NCc2cccc(OC)c2)c1C	none (no result: GoLoco inh red)
CN(C)c1ccc(/C=C/c2cc(/C=C/c3ccc(N(C)C)cc3)c3ccccc3n2)cc1	none (no result: Anesthetic bind, ERG-DNA inh, GoLoco inh red)
CSc1ccccc1C(=O)Nc1ccc2c(c1)CCC2	BRCA1 expr up 11µM (no result: GoLoco inh red)
Cc1ccc(/C=N/n2nnnc2N)cc1	BRCA1 expr up 6.31µM (no result: Anesthetic bind, GoLoco inh red)
Nc1nc(N)nc(-c2cccc(Br)c2)n1	BRCA1 expr up 12.6µM (no result: Anesthetic bind, ERG-DNA inh, GoLoco inh red)
CN(C)C(=S)SCC(=O)Nc1ccc(Cl)cc1Cl	BRCA1 expr up 10µM
Cc1cc(C)cc(C(=O)Nc2c(C(=O)Nc3ccccc3F)oc3ccccc23)c1	none (no result: GoLoco inh red)
O=C(NCC1CCOCC1)c1ccc2nc(Cc3cccc(Cl)c3)oc2c1	BRCA1 expr up 10µM (no result: GoLoco inh red)
O=C(NCc1ccc(F)cc1Cl)c1cc(=O)[nH]c2ccc(S(=O)(=O)N3CCCCC3)cc12	none (no result: GoLoco inh red, BRCA1 expr up)
O=C(COC(=O)c1ccccc1Oc1ccccc1)Nc1ccc(Br)cc1	none (no result: Anesthetic bind, ERG-DNA inh, GoLoco inh red)
CC(C)n1cnc2cc(NCc3ccccc3O)ccc21	none
COc1ccc(-c2csc3c2[N+]2=CCC=C2C3=O)cc1	none (no result: Anesthetic bind, ERG-DNA inh, BRCA1 expr up)
c1ccc(CSc2nnc(Cc3ccccn3)o2)cc1	Anesthetic bind inconclusive
CC1CC=CC2C1C(=O)N(Cc1ccccc1)C2c1ccc(F)c(Br)c1 (stereo not given)	none (no result: ERG-DNA inh, GoLoco inh red, BRCA1 expr up)
COCc1nn2cc(-c3ccc(C)cc3)nc2s1	none (no result: GoLoco inh red)
C/C(=C\C(=O)c1ccccc1)Nc1ccc2c(c1)OCO2	BRCA1 expr up 7.9µM (no result: ERG-DNA inh)
S=C(c1ccc(-c2ccccc2Cl)o1)N1CCOCC1	BRCA1 expr up 7.08µM (no result: ERG-DNA inh)
CNc1cccc(-c2ccc(C(C)=O)s2)n1	BRCA1 expr up 6.3µM (no result: Anesthetic bind, ERG-DNA inh, GoLoco inh red)
CCN(CC)S(=O)(=O)c1ccc2nc(NC(=O)c3ccco3)sc2c1	BRCA1 expr up 11µM
COc1cc(C)ccc1OCc1cc(C(=O)N2CCCCCCC2)no1	Anesthetic bind inconclusive, BRCA1 expr up inconclusive (no result: GoLoco inh red)
Cc1cnc(NC(=O)CSc2nnc(COc3ccccc3)o2)s1	none
O=C(O)[C@H]1CCCC[C@@H]1c1c2ccc(=O)c(O)c-2oc2c(O)c(O)ccc12	none (no result: Anesthetic bind, ERG-DNA inh, BRCA1 expr up)
O=C(C1COc2ccccc2O1)N1CCc2ccccc21 (stereo not given)	Anesthetic bind inconclusive, BRCA1 expr up 11.2µM (no result: ERG-DNA inh)
COc1cc2[nH]c(=O)n(C3CCCCC3)c(=O)c2cc1OC	none
